Test results from PubChem BioAssay (Tox21).
Values joined by “and” are separate entries in the source; they are usually repeats but may differ in a detail not shown here. Equal values may be shown once. Inconclusive results are not listed. Where a call stands in place of a potency, no number is given. The source holds several records for some structures; these can differ, active in one and inactive in another. Active and inactive are the calls of the source. Calls follow the shape of the dose curve; as a rule, active = well fitted cell-killing curve with a large enough effect in the repeat runs; inconclusive = weak or mixed curves; inactive = flat fitted curve, though single readings scatter.

assay: qHTS RealTime-Glo MT Cell Viability Assay in HepG2 cells - 24 hour (AID 1224867); settings: RealTime-Glo luminescence; series mostly up to 76.8 µM; also: nearly all actives have a fitted effect of over 50% in size
In short: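 Cell number in HepG2 cultures estimated from NanoLuc luminescence generated by metabolic reduction of a prosubstrate by living cells. The homogeneous, nonlytic format allowed repeated reads at 0, 8, 16, 24, 32 and 40 h of compound exposure.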
Potency is read from the fitted curve at half-maximal effect.

Structure (SMILES)	Potency
O=[N+]([O-])c1ccc(Cl)c([N+](=O)[O-])c1	35.2 µM (active) and 17.4 µM (active)
CC1(C)C(C(=O)OC(C#N)c2cccc(Oc3ccccc3)c2)C1(C)C (configuration not stated)	inactive
CC(C)(c1ccccc1)c1ccc(O)cc1	inactive
O=C1C(Cl)=C(Cl)C(=O)c2ccccc21	24.6 µM (active) and 11 µM (active)
CC(C)(c1ccc(OCC2CO2)cc1)c1ccc(OCC2CO2)cc1 (configuration not stated)	inactive
Nc1ccc([N+](=O)[O-])cc1N	inactive
CCN(CC)C(=O)C(C)Oc1cccc2ccccc12 (configuration not stated)	inactive
CC(C)(O)C#N	inactive
CCCCCCCCCC(CC)c1ccc(S(=O)(=O)O)cc1 (configuration not stated)	inactive
CCCCCCCC[N+](C)(CCCCCCCC)CCCCCCCC	10.9 µM (active) and 21.9 µM (active) and 9.77 µM (active)
c1ccc2c(c1)Nc1ccccc1S2	inactive
O=C(O)CF	inactive
CC(C)=CC1C(C(=O)OCc2cccc(Oc3ccccc3)c2)C1(C)C (configuration not stated)	inactive
C[N+](C)(C)CC(=O)O	inactive
CCOP(=S)(OCC)SCn1c(=O)oc2cc(Cl)ccc21	inactive
CCC1(c2ccc(N)cc2)CCC(=O)NC1=O (configuration not stated)	inactive
N#Cc1c(Cl)c(Cl)c(Cl)c(C#N)c1Cl	21.5 µM (active) and 4.9 µM (active)
CCC[CH2][Sn]([Cl])([CH2]CCC)[CH2]CCC	1.55 µM (active) and 549 nM (active)
C=CC(=O)OCC(CC)(COC(=O)C=C)COC(=O)C=C	25.2 µM (active) and 12.3 µM (active)

Structure (SMILES)	Potency
Oc1ccc(Cl)cc1Cc1ccccc1	inactive and 49.6 µM (active)
C[N+](C)(C)C	inactive
CCCCCCCCCc1ccc(O)cc1	inactive
COc1ccc(CO)cc1	inactive
CCOP(=S)(OCC)SCSC(C)(C)C	inactive
O=[N+]([O-])c1ccc(Nc2ccccc2)cc1	inactive
CC(C)=CC1C(C(=O)OCN2C(=O)C3=C(CCCC3)C2=O)C1(C)C (configuration not stated)	inactive
CN(C)c1nc(=O)n(C2CCCCC2)c(=O)n1C	inactive
CC(C)Nc1ccc(Nc2ccccc2)cc1	54.7 µM (active) and 49 µM (active)
NC(=O)CN1CCCC1=O	inactive
C[N+](C)(C)CC(=O)[O-]	inactive
NN=C(N)N	inactive
[CH3][Sn]([Cl])([Cl])[Cl]	inactive
COC(=O)Nc1nc2ccccc2[nH]1	inactive
CC(C)(c1ccccc1)c1ccc(O)c(C(C)(C)c2ccccc2)c1	54.4 µM (active) and 43.6 µM (active)
CNC(=O)CSP(=S)(OC)OC	inactive
C[C@]12CCC(=O)C=C1CC[C@@H]1[C@@H]2CC[C@@]2(C)[C@H]1CC[C@]2(C)O	inactive
CCC[CH2][Sn]([Cl])([Cl])[CH2]CCC	313 nM (active) and 219 nM (active)
